DRD3 antagonist: D3 dopamine receptor (human) antagonism. P35462. D3R cells, DiscoveRx beta-arrestin luminescence, antagonist mode; hits give low values. max response, negative = inhibition, %. hit rate 2.5% among 360,000. AID 652054; in the data active = max response below about -50%; inconclusive = no clear call, values can overlap the other calls; note: % is set by controls: 0 for no effect and ±100 for the full control effect
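Cells expressing the human receptor were seeded at 1500 cells/well, incubated overnight at 37 degrees C in 5% CO2, then exposed to library compounds with dopamine controls for 90 minutes at 37 degrees C before luminescent detection.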
D1 potentiator: potentiators of human D1 dopamine receptor; potentiation, % at 10 µM; HEK293 TREx D1 cells, calcium flux, dopamine EC20 potentiation; hit rate 0.036% among 360,000; in the data active = potentiation above about 30%; note: 0% is about no effect
Target sequence (P21728 whole entry, looked up): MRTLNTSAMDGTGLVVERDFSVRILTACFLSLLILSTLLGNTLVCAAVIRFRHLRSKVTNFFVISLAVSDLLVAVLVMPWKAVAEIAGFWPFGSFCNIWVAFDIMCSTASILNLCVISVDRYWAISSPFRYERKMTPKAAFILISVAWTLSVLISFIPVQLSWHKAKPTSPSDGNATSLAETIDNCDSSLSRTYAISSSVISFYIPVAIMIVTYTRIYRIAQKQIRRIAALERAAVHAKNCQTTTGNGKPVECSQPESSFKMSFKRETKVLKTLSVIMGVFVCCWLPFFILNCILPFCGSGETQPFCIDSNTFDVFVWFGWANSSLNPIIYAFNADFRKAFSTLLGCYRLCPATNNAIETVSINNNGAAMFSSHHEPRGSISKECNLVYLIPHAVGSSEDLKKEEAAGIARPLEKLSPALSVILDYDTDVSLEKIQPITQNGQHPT
BCR signal inh: blocks chronic active B-cell receptor signaling | ABC-DLBCL IkBa-CBG/CBR reporter, luminescence ratio, 4 h | Potency, µM (doses to about 46.1 µM), without a hit: at the highest dose activity change, negative = inhibition, actives largely listed as inhibitors | hit rate 0.05% among 340,000 | AID 493014; active = well fitted inhibition curve with a large enough effect in the signal ratio, with a control signal flat, not every such curve was filed as active; inconclusive = small, poorly fitted or top-dose-only effect, or effect the other way, or a change in a side signal; the % refers to the signal ratio;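 note: potency is the fitted concentration of half-maximal effect; plate controls were basal doxycycline-induced cells for no effect and cells given 10 µM MG132 for full effect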
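Cell line TMD8 (human ABC DLBCL), stably expressing tet-inducible CBG68-IkBa fusion and CBR; IMDM/0.5% FBS; cpd up to 46 uM; dox induction, 4 h, 37C/5% CO2; dual luminescence; green/red ratio; MG132 control.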
D1 antagonist: blocks dopamine activation of the human D1 receptor; P21728; HEK293 TREx D1 cells, calcium flux, dopamine EC80; hits give low values; activity change, negative = inhibition, % at 10 µM; hit rate 3.2% among 360,000; in the data active = activity change below about -30%; note: % is set by controls: 0 for no effect and ±100 for the full control effect
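HEK293 T-REx cells expressing inducible, force-coupled D1 receptor; no-wash Ca dye, 30–90 min RT. Cmpd → 180 s read at 1 Hz → EC80 DA → 180 s read.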
D1 agonist: activates the human D1 dopamine receptor; hit rate 1% among 360,000; AID 504660; HEK293 T-REx D1 cells, calcium flux, agonist mode; activation, % at 2 µM; in the data active = activation above about 30%; note: 0% is about no effect
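Tetracycline-induced HEK293 TREx D1 cells, force-coupled to calcium signalling, were dye-loaded with a no-wash calcium kit. Compound was pin-added after a 10 s baseline. Fluorescence was read kinetically at 1 cycle/s for 180 s, with calcium rises flagged as agonism.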
D3 ag: agonists of human D3 dopamine receptor; P35462; D3R DiscoveRx beta-arrestin cells, luminescence, 90 min; max activation, %; hit rate 0.58% among 410,000; AID 652048; in the data active = max activation above about 30%; note: 0% is about no effect
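Cells at 1500/well, incubated overnight, then treated with pinned compounds (dopamine as control) for 90 min at 37 degrees C. DiscoveRx reagent added for 30 - 60 minutes at room temperature; luminescence read.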
* marks the source's active call; other numbers are inactive results; ? = inconclusive; / = no result shown; ! = a repeat was not active. In the library only some 6% were active in any assay of this set; here they are far more common.

SMILES | DRD3 antagonist | D1 potentiator | BCR signal inh | D1 antagonist | D1 agonist | D3 ag
CCCOc1ccc(C(=O)N2CCCC2C(=O)O)cc1 (stereo not given) | -60.9* | 0.3 | 3.4% | -3.8 | 1.4 | 1.1
CC1=NN(c2nc(-c3ccccc3)cs2)C(=O)C1 | -20.8 | 3.2 | 10.2% | 3.5 | -2.0 | -3.1
CCOc1ccc2nc(C)cc(Nc3ccccc3OCC)c2c1 | / | -1.2 | / | -49.0* | 25.0 | -16.6
CCN(CC)S(=O)(=O)c1ccc(-c2nnc(SCc3nnc(-c4ccc(C)cc4)o3)n2CC)cc1 | -3.4 | -5.3 | 2.4% | 7.3 | 1.6 | 2.1
CCN1C(=O)c2ccccc2S(=O)(=O)c2ccc(C(=O)NCc3ccc(C)cc3)cc21 | / | -1.1 | / | -11.3 | 0.7 | 0.6
CCn1c(=O)c(-c2nc3ccccc3[nH]2)c(O)c2ccccc21 | -86.3* | -13.8 | ? | 12.4 | -1.1 | -36.7
Cc1csc2nc(CNS(=O)(=O)c3cccnc3)cn12 | -17.7 | / | / | / | / | -3.7
O=C(NC(=S)NNC(=O)c1ccccc1O)c1ccc(F)cc1 | -10.4 | -3.8 | ? | -8.2 | 22.4 | -2.0
O=C/C=C/c1c(-c2ccccc2)cc2oc3ccccc3cc1-2 | -66.3* | 10.3 | ? | 2.3 | 3.0 | -7.2
O=C(CCc1nc(-c2ccccc2F)no1)Nc1cccc(C(F)(F)F)c1 | / | -2.6 | / | -29.4 | 31.5* | -5.8
COc1cc(C2C3=C(CC(C)(C)CC3=O)Nc3ccccc3N2C(C)=O)cc(OC)c1OC (stereo not given) | -2.8 | -4.7 | -8.9% | -32.4* | 3.4 | 5.0
CC(CN1CCN(c2ccccc2)CC1)c1ccccc1 (stereo not given) | -64.3* | -15.0 | ? | -58.8* | 22.1 | -29.3
CCOC(=O)c1c(C)sc(-c2c(-c3cccc(Cl)c3)[nH]c3c2c(=O)n(C)c(=O)n3C)c1O | / | 15.2 | / | -12.5 | 315.4* | 8.3
Cc1c(NC(=O)CSc2nnc(-c3ccncc3)o2)c(=O)n(-c2ccccc2)n1C | 1.9 | -5.2 | ? | 8.9 | 3.6 | 3.2
O=c1ccn(Cc2ccccc2)c(=O)n1Cc1ccccc1 | -50.1* | 3.8 | -2.1% | -17.7 | 1.2 | -0.9
CC(C)(C)OC(=O)Cc1nnc(C(C(=O)OCc2ccccc2)c2ccccc2)s1 (stereo not given) | / | -1.6 | / | 3.9 | 15.4 | /
CC(C)C[C@H]1COc2cc(N(C)CCO)ccc2S(=O)(=O)N1 | ? | / | / | / | / | -2.2
Cc1ccccc1OCC(=O)NCC(c1ccc(Cl)cc1)N1CCOCC1 (stereo not given) | / | -1.2 | / | -8.4 | 4.0 | 1.7
O=C(O)C(Cc1ccccc1)N1C(=O)/C(=C/c2ccccc2)SC1=S (stereo not given) | -16.7 | -5.5 | ? | -7.0 | 1.6 | 5.7
O=C(O)c1cc([N+](=O)[O-])cc2c1nnn2O | -67.8* | 2.7 | ? | -0.2 | 0.6 | -25.3
Cc1c(C(=O)N2CCOCC2)c(S(=O)(=O)Nc2cccc(C#N)c2)c(C)n1C | 4.7 | -3.3 | 4.3% | -49.5* | 1.6 | 1.5
Cc1ccc(SCC(=O)OCn2nnc3ccccc3c2=O)cc1C | -7.6 | -3.2 | -8.7% | -33.5* | 9.9 | -11.1
CC1CCc2c(sc(NC(=O)C3c4ccccc4Oc4ccccc43)c2C#N)C1 (stereo not given) | / | 0.4 | / | 5.0 | 0.0 | 5.9
COCCN(Cc1nc2ccccc2c(=O)[nH]1)C(=O)c1cccc(S(=O)(=O)N2CCCC2)c1 | -10.3 | 0.2 | -0.3% | -55.2* | 1.6 | -1.6
Cc1ccc(NC(=O)c2sc3nc(-c4cccs4)ccc3c2N)cc1F | / | 0.9 | / | 3.7 | 23.8 | 2.3
SMILES | DRD3 antagonist | D1 potentiator | BCR signal inh | D1 antagonist | D1 agonist | D3 ag
CC(=O)N1CCCc2cc(S(=O)(=O)N3CCCC(C(=O)NCc4ccccc4)C3)ccc21 (stereo not given) | 18.3 | -2.1 | 7.3% | -30.5*! | 7.5 | 1.6
CC1(Cc2cc(Cl)ccc2C(F)(F)F)C(=O)Nc2ccc(S(=O)(=O)NC3CCCCC3)cc21 (stereo not given) | 21.9 | / | / | / | / | 0.0
CCCCNC(=O)CCCCn1c(=S)[nH]c2c([nH]c3ccc(OC)cc32)c1=O | 3.6 | -2.8 | -1.5% | -12.8 | 1.7 | 0.8
Cc1csc2nc(CNS(=O)(=O)c3ccc4c(c3)OCCO4)cn12 | 21.2 | -5.5 | 2.7% | -1.6 | 5.7 | 1.5
O=c1oc2c(O)cccc2cc1-c1nc2ccccc2[nH]1 | 28.8 | 9.1 | ? | -4.6 | 408.4* | 4.9
C=C(C)CSC1=C(C#N)C(c2ccsc2)CC(=O)N1 (stereo not given) | -17.1 | 0.6 | 0.1% | -38.9* | 4.8 | -5.1
Cc1ccc(CONC(=O)c2cccc([N+](=O)[O-])c2)cc1 | -5.3 | -10.2 | -1.9% | -3.6 | 0.2 | 4.1
O=C(CCC(=O)N1CCOc2ccc(Cl)cc21)NCCCN1CCOCC1 | 5.4 | 4.5 | 0.5% | 14.5 | 1.2 | -7.8
O=C(Nc1ccccc1)c1cccc(N2C(=O)C3C4C=CC(C5CC45)C3C2=O)c1 (stereo not given) | 3.9 | 4.2 | ? | -38.0* | 9.5 | 8.9
COc1ccc2c(c1)CC(NC(=O)Nc1c(C)cc(C)cc1C)CO2 (stereo not given) | / | 2.3 | / | -12.5 | 3.2 | -12.7
Cc1cc(C)cc(NC(=O)C(Cc2ccccc2)N2Cc3ccccc3C2=O)c1 (stereo not given) | / | 0.2 | / | 5.5 | 4.8 | -14.6
Cn1c(=O)c2c(SCC(=O)N3CCc4ccccc43)nc(-c3ccccc3Cl)nc2n(C)c1=O | / | -1.1 | / | 4.7 | 1.5 | 4.8
O=C1NC[C@H](CCCCN2C[C@@H](Cc3ccccc3)N(Cc3ccccc3)C(=O)C2=O)N(CCC2CCCCC2)C1=O | 6.2 | / | / | / | / | 1.2
CCOC(=O)c1cnc2cc(F)c(F)cc2c1Nc1ccccc1O | / | -0.8 | / | -2.8 | -0.2 | 1.9
COc1ccc(NS(=O)(=O)c2cc(NC(=O)c3ccco3)ccc2N2CCCC2)cc1 | -56.5* | 2.1 | 0.5% | -13.2 | 0.1 | -5.5
CC(C)C(NS(=O)(=O)c1ccccc1F)C(=O)N1CCc2ccccc2C1 (stereo not given) | 7.6 | -8.6 | -5.0% | -37.0* | 0.2 | 1.1
O=C(Nc1cccc(OC(F)(F)F)c1)c1cccc2c(-c3cccnc3)coc12 | 0.0 | / | / | / | / | -14.6
Cc1ccc(C)c(Nc2nn3c(=O)c4ccc(C(=O)NCc5ccccc5)cc4nc3s2)c1 | / | -1.5 | / | -2.6 | 0.3 | -7.6
COc1cc(OC)c(/C=C2\SC(=O)N(CC(=O)Nc3ccccc3F)C2=O)c(OC)c1 | -11.8 | -0.8 | -1.3% | -2.4 | 2.4 | -6.2

Screening data (PubChem BioAssay)
